The whole screen tested about 69,000 compounds, of which about 8,600 (12%) showed an effect of 50% or more. The sample as a whole holds a higher share of strong results than the screen did.
Each compound was assayed on Plasmodium berghei (assay: Screen against P. berghei liver stage (PbLuc), transformed with Luciferase, at 10uM). Conditions: tested at 10 uM.
Type: functional, HepG2
`CC(=O)N1CCC(Cc2cnc(-c3c(C)n[nH]c3C)cn2)CC1` showed an INHIBITION of 1.5%. Work on `O=C(NC[C@H]1OC[C@@H](NC2CCCC2)[C@@H]1O)C1CCCC1` yielded an INHIBITION of 30.5%. `CCN1C(=O)C2(CCOCC2)c2cc(NC(=O)COC)ccc21` showed an INHIBITION of -19.8%. For `CCc1cc(C(F)(F)F)c2c(C3CCCN(C(=O)COC)C3)noc2n1` (stereo not given), the INHIBITION was -8.12%. Compound `Cn1ccnc1CN1CCc2ncnc(N3CCCC(C#N)C3)c2CC1` (stereo not given) has an INHIBITION of 11.3%. In the case of `Cn1cc(-c2ncc3c(c2C(=O)O)CCN(CC2CCOC2)C3)cn1` (stereo not given), the INHIBITION is reported as 17.7%. Compound `CCC[C@H]1CN(CCS(C)(=O)=O)C[C@@H]1NC(=O)c1cc[nH]n1` has an INHIBITION of 13%. For `Cc1cc(C(=O)N2CCNC(c3ccccc3)C2)c2ccc(F)cc2n1` (stereo not given), the INHIBITION was 36.9%. For `CN(C)C(=O)CN1C(=O)[C@@H]2CC[C@H]1CN(Cc1ccccc1C#N)C2`, the INHIBITION was 23.9%. Compound `Cc1cnc(CN(C)C2CCCN(Cc3noc(C4CC4)n3)C2)cn1` (stereo not given) has an INHIBITION of 10%. `COCC1c2nnn(C)c2CCN1C(=O)Cc1ccccn1` (stereo not given) was tested, and the INHIBITION was -21.3%. Work on `CN(Cc1ccon1)C1CCN(c2cccc(-c3cscn3)c2)CC1` yielded an INHIBITION of 30.9%. `CCCOc1ccccc1C(N)CC(C)C` (stereo not given) gave an INHIBITION of 80.9%. Compound `CSCCC(Nc1nc(C)cc(C)n1)C(=O)NCC1CCOCC1` (stereo not given) has an INHIBITION of 25.2%. With `c1cnc(N2CCC3(CCN(CC4CCOC4)CC3)C2)nc1` (stereo not given) the INHIBITION was -10.2%. In the case of `CC1=N[C@@]2(CC[C@@H]3CN(CC4CC4)C[C@@H]32)C(=O)N1CC(C)C`, the INHIBITION is reported as 74.2%. For `Cc1ccsc1C1CC(=O)Nc2c1cnn2C(C)C` (stereo not given), the INHIBITION was 11.9%. For `CCC(CNC(=O)c1ccco1)N1CCc2ccccc2C1` (stereo not given), the INHIBITION was 51.4%. `Cc1nc2ccc(C(=O)N3CCn4c(C)nnc4C3)cc2nc1C` showed an INHIBITION of 1.56%. For `c1cnc(NCc2nnn3c2CN(Cc2ccsc2)CCC3)nc1`, the INHIBITION was 39.8%. For `COc1cccc(CCNS(=O)(=O)c2ccc(NC(C)=O)cc2)c1`, the INHIBITION was 22.9%. For `Cc1cc(Oc2ccccc2)nc(C2CCN(CCO)CC2)n1`, the INHIBITION was 24.15%. Compound `CC(NC(=O)N1CCC(CC(N)=O)CC1)c1csc2ccccc12` (stereo not given) has an INHIBITION of 27.7%. Work on `OC(c1cccs1)C1CCN(c2ncccn2)CC1` (stereo not given) yielded an INHIBITION of 48%. For `Cc1cc(C)n(CC2CN(CC(=O)NC3CCCCC3)CCO2)n1` (stereo not given), the INHIBITION was 8.64%. With `CC(C)c1ccc(CN2C(=O)C3(CCNCC3)Nc3ccccc32)cc1` the INHIBITION was 80.9%. `Cc1ccc(S(=O)(=O)N(C)Cc2cnccn2)cc1N(C)C` was tested, and the INHIBITION was 26%. Compound `Cc1ccc(N2CCCN(C(=O)CCC3CCCO3)CC2)nn1` (stereo not given) has an INHIBITION of -14.6%. For `O=C1[C@H]2CN(c3ncc(F)cn3)C[C@H]2CN1CC1CC1`, the INHIBITION was 42.6%. `Cc1ccnc(NC(=O)c2ccc(F)c(S(=O)(=O)NC3CC3)c2)c1` was tested, and the INHIBITION was -25.4%. For `CCOc1nn(CC)cc1-c1nnc(SCc2cccnc2)n1CC`, the INHIBITION was 9%. In the case of `Cn1ccc(C(=O)Nc2cc(F)ccc2OCC2CCCO2)cc1=O` (stereo not given), the INHIBITION is reported as 15.6%. `COc1cc(C(C)=O)ccc1OCC(=O)c1cccn1C` gave an INHIBITION of 41.3%. With `N#Cc1cccnc1OC1CCN(C(=O)c2cc(C3CC3)on2)CC1` the INHIBITION was 34.3%. `CNc1ncc(CN(C)c2nc(C)c3ccc(S(C)(=O)=O)cc3n2)cn1` gave an INHIBITION of -9.54%. In the case of `O=C(Nc1ccncc1)NC1CCN(c2ccccc2OC(F)F)C1` (stereo not given), the INHIBITION is reported as 79%. Compound `c1ccc(COC[C@]23COC[C@H]2CN(c2ncccn2)C3)nc1` has an INHIBITION of 53%. With `CN(Cc1ccccc1F)C(C(N)=O)c1ccccc1` (stereo not given) the INHIBITION was 50.8%. `N#Cc1ccc(Cl)cc1NCC1CCOC1` (stereo not given) was tested, and the INHIBITION was -10.5%. `N#Cc1cccnc1NCCNC(=O)N1CCSCC1` showed an INHIBITION of 14.6%. Compound `COc1ccc(CCNC(=O)NC2CCCC2)cc1OC` has an INHIBITION of -24.9%. Compound `N[C@@H]1c2ccccc2C2(CCN(c3cnc4ccccc4n3)CC2)[C@H]1O` has an INHIBITION of 44.9%. Compound `N[C@H]1CN(S(=O)(=O)Cc2ccccc2)C[C@@H]1C1CC1` has an INHIBITION of -28.7%. Compound `O=C(c1ccoc1)N1CCOC2(COCCN(CC3CC3)C2)C1` (stereo not given) has an INHIBITION of 71.3%. `CC1CCN(c2ncc(-c3ccccc3F)c(-c3nccn3C)n2)CC1` gave an INHIBITION of 72.05%. `O=C([C@@H]1COC[C@H]2CN(C3CCCC3)C[C@H]21)N1CCCCO1` gave an INHIBITION of 40.5%. `CC(=O)N1CCN(C(=O)CN(C)c2ccc(Cl)cn2)CC1` showed an INHIBITION of 25%. In the case of `CCCc1nnc(NCCc2noc(C3CCC3)n2)o1`, the INHIBITION is reported as 12.7%. `Cc1ccc(C(=O)N2CCc3ncnc(-c4cnn(C)c4)c3CC2)cn1` showed an INHIBITION of -64.6%. `c1cnnc(N2CCCC2CNc2ncnc3ccsc23)c1` (stereo not given) gave an INHIBITION of 52.3%. In the case of `COc1ccc2c(c1)CCCN(C(C)C(=O)NC(N)=O)C2` (stereo not given), the INHIBITION is reported as 1.79%. `Cc1ccc(OCCCC(=O)Nc2nonc2C)cc1C` was tested, and the INHIBITION was 86.1%. `Cc1ccc(N2CC3(COCCN(Cc4ccncc4)C3)OCC2=O)s1` (stereo not given) showed an INHIBITION of -36%. Work on `Cc1nc(CC(=O)N2CCCC2Cn2cccn2)cs1` (stereo not given) yielded an INHIBITION of 19.4%. With `CN1CC(=O)N(c2cnn(C)c2)CC12CCN(Cc1ccccc1)C2` (stereo not given) the INHIBITION was 21.8%. With `COc1ccc(C2(C(=O)NCc3c(C)ncc4c3CCNC4)CC2)cc1` the INHIBITION was 44.3%. `CCN1CCc2nc(N3CCOCC3)nc(NC(C)C)c2C1` was tested, and the INHIBITION was 24%. For `COc1c(Cl)cccc1NCc1csc(NC(C)=O)n1`, the INHIBITION was 89.4%. `COCCC(=O)N1CCC2(CCN(Cc3cccc(F)c3)CC2)C1` gave an INHIBITION of 49.7%. With `COCCOCC1CCN(C(=O)c2ccc3[nH]cnc3c2)C1` (stereo not given) the INHIBITION was -24.9%. `Cc1nc(CN(C)C(=O)C2CC(=O)N(c3cccc(O)c3)C2)cs1` (stereo not given) showed an INHIBITION of 7.6%. `CCN1CCc2c(sc3c2C(=O)NC(C=Cc2ccccc2)N3)C1` (stereo not given) showed an INHIBITION of 15.1%. For `Cc1nn(C)c(N(C)C)c1CNCCS(C)(=O)=O`, the INHIBITION was -21.915%. In the case of `O=C(O)c1ccc(F)c(S(=O)(=O)N2CCOc3ccccc32)c1`, the INHIBITION is reported as 32.44%. In the case of `O=C(NCc1ccc(-n2cncn2)nc1)c1cc[nH]n1`, the INHIBITION is reported as 17.9%. For `CC(=O)NC[C@]1(O)CCN(C(=O)c2ccc3c(c2)CCC3)C[C@H]1O`, the INHIBITION was 14.5%. With `COCCN1CCO[C@@H]2CN(C(=O)NCc3cccnc3)CC[C@@H]2C1` the INHIBITION was 29.8%. `Cc1cccc(N2CCc3ncc(CNc4ccccn4)n3CC2)n1` showed an INHIBITION of -26.1%. Compound `COC(=O)C(NC(=O)c1cc(F)cc(F)c1)c1cccnc1` (stereo not given) has an INHIBITION of 55.4%. For `Cc1ccc(C(=O)Nc2nn[nH]n2)s1`, the INHIBITION was 2.61%. `CCN1CC[C@@]2(C(=O)N3CCOCC3)CCN(S(=O)(=O)CC)CC[C@@H]12` was tested, and the INHIBITION was 17.4%. `NC(=O)CN1CCC(c2cncc(-c3cccc(Cl)c3)n2)CC1` was tested, and the INHIBITION was -40.6%. `Cc1cc(NC(=O)CN2CCCC2c2noc(C(C)C)n2)on1` (stereo not given) showed an INHIBITION of -7.31%. For `CC(=O)Nc1nc(C(=O)NC(C)c2ccc(F)cc2)cs1` (stereo not given), the INHIBITION was -45.2%. `COc1cc(CN2C[C@@H]3CNC(=O)[C@H](C)[C@@H]3C2)cc(OC)c1` gave an INHIBITION of -24.5%. For `CCn1cnnc1C1CCN(C(=O)c2ccccc2F)CC1`, the INHIBITION was 21%. Compound `Cc1nc(C)c(CC(=O)Nc2nnc(C3CC3)s2)c(=O)[nH]1` has an INHIBITION of -0.18%. With `Cc1cccc(S(=O)(=O)NCC(C)(C)CC(C)O)c1C#N` (stereo not given) the INHIBITION was 18.8%. `Cc1cc(C(=O)N2C[C@@H]3C(CN(C)CCCn4cccn4)[C@@H]3C2)c(C)o1` (stereo not given in full) was tested, and the INHIBITION was 52.6%. For `CCc1noc(C(C)N(C)Cc2cc(Br)ccc2OC)n1` (stereo not given), the INHIBITION was 51.5%. With `NS(=O)(=O)c1cnc(NCC2(c3ccccc3)CCC2)s1` the INHIBITION was 9.37%. For `Cc1nc(C)c(C)c(N2CCC(O)(c3ccc(F)cc3)CC2)n1`, the INHIBITION was 25.5%. Work on `Cn1c(CN2CCCC(N3CCCCCC3)C2)cc(=O)n(C)c1=O` (stereo not given) yielded an INHIBITION of -10.9%. Work on `CN(Cc1ccc([S+](C)[O-])cc1)c1cncc(Cl)n1` (stereo not given) yielded an INHIBITION of 52.2%. `CC(C)c1nn(C)c(N(C)C)c1CNCc1ccnc(N(C)C)c1` showed an INHIBITION of -10.8%. Work on `COCCN1C(=O)CC[C@@H]2[C@H]1CCN2C(=O)N(C)C` yielded an INHIBITION of -37.8%. Work on `CS(=O)(=O)N1CCOC2(CCCN(c3cnccn3)C2)C1` (stereo not given) yielded an INHIBITION of -14%. Work on `Cc1cc(CN(CCO)c2ccccc2)on1` yielded an INHIBITION of 45.5%. With `O=C(Nc1ccccc1)C1=CC2(CCNCC2)c2ccccc21` the INHIBITION was 48.2%. `Cc1ccc(C(NC(=O)CCCN2CCCCC2)C(=O)O)cc1` (stereo not given) showed an INHIBITION of -18.9%. `CN1CCCN(S(=O)(=O)c2cccc(C(=O)N3CCCCCC3)c2)CC1` was tested, and the INHIBITION was 36%. Compound `COC(=O)CCN1CCCC1c1cccc2c1OCCO2` (stereo not given) has an INHIBITION of 15.9%. Compound `Cc1oc(C(=O)O)cc1S(=O)(=O)Nc1ccc(Cl)cc1F` has an INHIBITION of -20.2%. `COc1cc(CN2C[C@H](OC)[C@]3(CCCO3)C2)ccc1F` was tested, and the INHIBITION was 35.2%. Compound `COCCN1C[C@H]2[C@@H](C1)N(C(=O)CCc1ccccc1)CC[C@H]2OC` has an INHIBITION of -14.1%. `COCCN1C[C@@H]2CC[C@H]1CN(C(=O)CCc1c(C)nn(C)c1C)C2` gave an INHIBITION of 27.5%. `CO[C@@H]1CO[C@@]2(CCCN(C(=O)C3CC=CC3)C2)C1` showed an INHIBITION of 53%. With `CNC(=O)C1(c2cnccn2)CCCN1C(=O)c1ccc(OC)cc1` (stereo not given) the INHIBITION was 20.8%. Compound `CNS(=O)(=O)c1ccc(CNC(=O)N(C)CC(O)COC)cc1` (stereo not given) has an INHIBITION of 36.3%. With `Cc1cc(NC(=O)NCCO)nn1-c1ccc(Cl)cc1Cl` the INHIBITION was 60.5%. Work on `COc1cccc(-c2noc(C3CCN(Cc4cn(C)nc4C)C3)n2)c1` (stereo not given) yielded an INHIBITION of 84.8%. `CCCn1cc(S(=O)(=O)N[C@H]2CN(CC(N)=O)C[C@@H]2C2CC2)cn1` gave an INHIBITION of 37.7%. Compound `CN1CCN(Cc2cnc3n2CCN(Cc2cccnc2)CC3)CC1` has an INHIBITION of -1.36%. `Cc1nnc(C2Cc3ccccc3CN2Cc2c(C)noc2C)o1` (stereo not given) gave an INHIBITION of 19.5%. In the case of `O=C(Cc1ccccn1)N1CCC2(CC1)CN(c1ncccn1)CCO2`, the INHIBITION is reported as 27.6%.

Reference: ChEMBL document CHEMBL4513216, “Probing the Open Global Health Chemical Diversity Library for Multistage-Active Starting Points for Next-Generation Antimalarials” (ACS Infect Dis, 2020)
